Assay results from the supplement of paper PMC12645437, “Orthogonal IMiD-Degron Pairs Induce Selective Protein Degradation in Cells” (ACS Chemical Biology, 2025).
Over roughly 8,300 sequences, “log2 fold change of degron read counts, EGFP-low vs EGFP+ sorted cells (limma voom), compound-induced degradation” has its median near -1.1; the highest 2% begin near 3.2. This is one part of a sample in which the highest values are shown more often than they occur.

T1: CRBN, Q96SW2
T1 chain: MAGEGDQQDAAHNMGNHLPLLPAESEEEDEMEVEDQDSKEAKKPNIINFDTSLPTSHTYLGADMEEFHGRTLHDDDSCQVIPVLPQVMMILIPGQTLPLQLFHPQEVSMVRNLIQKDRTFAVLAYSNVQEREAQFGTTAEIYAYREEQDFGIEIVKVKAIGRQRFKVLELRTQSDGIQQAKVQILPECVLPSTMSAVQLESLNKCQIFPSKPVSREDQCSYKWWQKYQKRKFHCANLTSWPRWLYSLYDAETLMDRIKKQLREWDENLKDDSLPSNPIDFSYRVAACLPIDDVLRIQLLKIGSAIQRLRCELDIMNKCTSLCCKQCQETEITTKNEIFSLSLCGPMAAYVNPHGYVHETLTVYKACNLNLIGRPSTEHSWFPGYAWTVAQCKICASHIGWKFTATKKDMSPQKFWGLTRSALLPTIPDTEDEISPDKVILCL


Target: T1, CRBN, Q96SW2
Assay: log2 fold change of degron read counts, EGFP-low vs EGFP+ sorted cells (limma voom), compound-induced degradation; higher = more compound-induced degradation of the degron-EGFP fusion; degrons are variants of IKZF1/3 zinc finger 2; compound dose not given here
Settings: Jurkat, 18 h
[1] = compound: compound 19 (5-tert-butyl-thalidomide)
[2] = compound: compound 22 (5-morpholino-thalidomide)
[3] = compound: compound 33 (diphenyl IMiD analogue)
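Also: pooled lentiviral library of zinc finger degron-EGFP fusions in mCherry-positive Jurkat cells, FACS-sorted after compound exposure, with degron abundance counted by next-generation sequencing.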

| Sequence | log2 fold change of degron read counts [1] | log2 fold change of degron read counts [2] | log2 fold change of degron read counts [3] | log2 fold change of degron read counts (compound: thalidomide) |
| --- | --- | --- | --- | --- |
| FKCSVCGHMFTQKGNLLRHIKL [46F_47K_49S_50V_52G_53H_54M_55F_67L_, Q9UKT9] | -3.17 | -3 | -3.02 | -2.7 |
| LICNQCGFDCTQKGNLLRHIKL [46L_47I_49N_50Q_52G_53F_54D_55C_67L_, Q9UKT9] | -3.41 | -3.2 | -2.9 | -2.97 |
| FYCDICGAMFTQKGNLLRHIKL [46F_47Y_49D_50I_52G_53A_54M_55F_67L_, Q9UKT9] | 2.46 | 1.99 | 0.476 | -1.55 |
| FRCNQCGHNFTQKGNLLRHIKL [46F_47R_49N_50Q_52G_53H_54N_55F_67L_, Q9UKT9] | -2.02 | -3.14 | -2.79 | -2.26 |
| FRCDVCGAPFTQKGNLLRHIKL [46F_47R_49D_50V_52G_53A_54P_55F_67L_, Q9UKT9] | 2.07 | 3.3 | 3.21 | 2.88 |
| FRCNVCGAPFTQKGNLLRHIKL [46F_47R_49N_50V_52G_53A_54P_55F_67L_, Q9UKT9] | 2.26 | 2.96 | 2.94 | 2.77 |
| FGCDVCGAPFTQKGNLLRHIKL [46F_47G_49D_50V_52G_53A_54P_55F_67L_, Q9UKT9] | -1.15 | -2.27 | -2.07 | -2.21 |
| FQCDVCGAPFTQKGNLLRHIKL [46F_47Q_49D_50V_52G_53A_54P_55F_67L_, Q9UKT9] | 0.996 | 2.11 | -0.0653 | 2.48 |
| FQCPVCGAPFTQKGNLLRHIKL [46F_47Q_49P_50V_52G_53A_54P_55F_67L_, Q9UKT9] | 3.11 | 3.34 | 2.34 | 3.87 |
| FFCNVCGAPFTQKGNLLRHIKL [46F_47F_49N_50V_52G_53A_54P_55F_67L_, Q9UKT9] | 2.8 | 1.44 | 0.47 | -0.472 |
| FFCPVCGAPFTQKGNLLRHIKL [46F_47F_49P_50V_52G_53A_54P_55F_67L_, Q9UKT9] | 3.53 | 2.84 | 2.23 | 1.5 |
| FVCDVCGAPFTQKGNLLRHIKL [46F_47V_49D_50V_52G_53A_54P_55F_67L_, Q9UKT9] | -0.0613 | 2.93 | 1.05 | 2.09 |
| FLCNVCGAPFTQKGNLLRHIKL [46F_47L_49N_50V_52G_53A_54P_55F_67L_, Q9UKT9] | -0.289 | 0.405 | 1.47 | 1.32 |
| FFCDVCGAPFTQKGNLLRHIKL [46F_47F_49D_50V_52G_53A_54P_55F_67L_, Q9UKT9] | 2.96 | 1.95 | 0.307 | -0.766 |
| FQCNVCGAPFTQKGNLLRHIKL [46F_47Q_49N_50V_52G_53A_54P_55F_67L_, Q9UKT9] | 0.618 | 2.01 | 0.742 | 2.69 |
| FRCPVCGAPFTQKGNLLRHIKL [46F_47R_49P_50V_52G_53A_54P_55F_67L_, Q9UKT9] | 3.29 | 3.62 | 3.27 | 3.51 |
| FNCEICGALFTQKGNLLRHIKL [46F_47N_49E_50I_52G_53A_54L_55F_67L_, Q9UKT9] | 0.13 | -1.53 | -0.743 | -1.13 |
| FDCEICGAYFTQKGNLLRHIKL [46F_47D_49E_50I_52G_53A_54Y_55F_67L_, Q9UKT9] | -0.0199 | -1.26 | -0.229 | -0.2 |

| Sequence | log2 fold change of degron read counts [1] | log2 fold change of degron read counts [2] | log2 fold change of degron read counts [3] | log2 fold change of degron read counts (compound: thalidomide) |
| --- | --- | --- | --- | --- |
| FTCNICGAMFTQKGNLLRHIKL [46F_47T_49N_50I_52G_53A_54M_55F_67L_, Q9UKT9] | -1.09 | -0.0854 | 0.875 | 0.88 |
| FDCNQCGHNFTQKGNLLRHIKL [46F_47D_49N_50Q_52G_53H_54N_55F_67L_, Q9UKT9] | -2.11 | -2.61 | -2.32 | -2.04 |
| FFCNQCGRDFTQKGNLLRHIKL [46F_47F_49N_50Q_52G_53R_54D_55F_67L_, Q9UKT9] | -2.83 | -3.38 | -3.07 | -2.85 |
| FGCNQCGHIFTQKGNLLRHIKL [46F_47G_49N_50Q_52G_53H_54I_55F_67L_, Q9UKT9] | -1.45 | -1.99 | -2.4 | -1.44 |
| FVCPQCGASFTQKGNLLRHIKL [46F_47V_49P_50Q_52G_53A_54S_55F_67L_, Q9UKT9] | -1.71 | 0.559 | 0.703 | 1.25 |
| FMCEICGANFTQKGNLLRHIKL [46F_47M_49E_50I_52G_53A_54N_55F_67L_, Q9UKT9] | -0.123 | 0.396 | 2.76 | 1.56 |
| LCCNQCGFFCTQKGNLLRHIKL [46L_47C_49N_50Q_52G_53F_54F_55C_67L_, Q9UKT9] | -1.18 | -1.17 | -1.27 | -0.874 |
| FGCPVCGAPFTQKGNLLRHIKL [46F_47G_49P_50V_52G_53A_54P_55F_67L_, Q9UKT9] | 3.34 | 1.9 | 1.27 | 0.43 |
| FDCPVCGAPFTQKGNLLRHIKL [46F_47D_49P_50V_52G_53A_54P_55F_67L_, Q9UKT9] | 2.39 | 0.488 | 0.886 | 1.55 |
| FGCNVCGAPFTQKGNLLRHIKL [46F_47G_49N_50V_52G_53A_54P_55F_67L_, Q9UKT9] | -0.996 | -1.44 | -1.2 | -1.32 |
| FCCPVCGAPFTQKGNLLRHIKL [46F_47C_49P_50V_52G_53A_54P_55F_67L_, Q9UKT9] | 3.13 | 2.6 | 1.7 | 2.1 |
| FICDVCGAPFTQKGNLLRHIKL [46F_47I_49D_50V_52G_53A_54P_55F_67L_, Q9UKT9] | -0.148 | 3.08 | 1.53 | 1.67 |
| FSCPVCGAPFTQKGNLLRHIKL [46F_47S_49P_50V_52G_53A_54P_55F_67L_, Q9UKT9] | 3.04 | 2.37 | 1.65 | 2.12 |
| FKCPVCGAPFTQKGNLLRHIKL [46F_47K_49P_50V_52G_53A_54P_55F_67L_, Q9UKT9] | 2.06 | 1.94 | 0.0815 | 2.39 |
| FICNVCGAPFTQKGNLLRHIKL [46F_47I_49N_50V_52G_53A_54P_55F_67L_, Q9UKT9] | -0.34 | 2.49 | 1.6 | 2.07 |
| FACPVCGAPFTQKGNLLRHIKL [46F_47A_49P_50V_52G_53A_54P_55F_67L_, Q9UKT9] | 3.58 | 2.58 | 1.07 | 2.23 |
| FLCPVCGAPFTQKGNLLRHIKL [46F_47L_49P_50V_52G_53A_54P_55F_67L_, Q9UKT9] | 1.29 | 2.67 | 2.93 | 3.41 |
| FICPVCGAPFTQKGNLLRHIKL [46F_47I_49P_50V_52G_53A_54P_55F_67L_, Q9UKT9] | 1.18 | 3.94 | 2.58 | 3.08 |
